These results are taken from PubChem BioAssay (NCATS).

Results filed as inconclusive are left out. The source made the active and inactive calls. Calls come from the whole dose curve; as a rule, active = well fitted curve in the direction sought with a large enough effect; inconclusive = small, poorly fitted or top-dose-only effect, or another doubt; inactive = no such curve, though single readings can be large; an effect the other way counts as inactive or inconclusive.

The nature of test [1]: Quantitative High-Throughput drug screen in 47 multiple myeloma cell lines against the NCATS MIPE library collection: Karpas417_ECACC cell viability assay (AID 1918961). The conditions noted are these: Karpas417 myeloma viability, CellTiter-Glo ATP luminescence, 48 h; viability (% of DMSO): at 45.8 µM (top of the series). In a few lines:
(§1)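 Myeloma cells (500 per well) were exposed to MIPE 4.0 compounds by pin transfer and incubated 48 hours at 37C, 5% CO2. Viability was read as ATP by CellTiter-Glo luminescence, normalised to DMSO (100%) and media-only (0%) wells.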

Test [2] is described as follows: Quantitative High-Throughput drug screen in 47 multiple myeloma cell lines against the NCATS MIPE library collection: KHM11_PLB cell viability assay (AID 1918962). Note: nearly all actives have a fitted effect of over 35% in size. An outline of the steps: (§2)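 CellTiter-Glo luminescence (ATP) after 48 h compound exposure, 37C/5% CO2; 500 cells/well; MIPE 4.0 approved/investigational drugs pinned in; DMSO = 100%, media only = 0% viability.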

Test [3] can be described thus: Quantitative High-Throughput drug screen in 47 multiple myeloma cell lines against the NCATS MIPE library collection: JIM3_ECACC cell viability assay (AID 1918963; note: nearly all actives have a fitted effect of over 35% in size). An outline of the steps:
as §2

Test [4] is described as follows: Quantitative High-Throughput drug screen in 47 multiple myeloma cell lines against the NCATS MIPE library collection: INA6_PLB cell viability assay (AID 1918965; note: nearly all actives have a fitted effect of over 55% in size). An outline of the steps: as §1
Test [5] in a line: Quantitative High-Throughput drug screen in 47 multiple myeloma cell lines against the NCATS MIPE library collection: JJN3_DSMZ cell viability assay (AID 1918966; note: nearly all actives have a fitted effect of over 50% in size). In a few lines: as §2
A short description of test [6]: Quantitative High-Throughput drug screen in 47 multiple myeloma cell lines against the NCATS MIPE library collection: H1112_PLB cell viability assay (AID 1918967; note: nearly all actives have a fitted effect of over 30% in size). An outline of the steps:
as §2

Test [7] is described as follows: Quantitative High-Throughput drug screen in 47 multiple myeloma cell lines against the NCATS MIPE library collection: Karpas25_ECACC cell viability assay (AID 1918968; note: nearly all actives have a fitted effect of over 35% in size). In a few lines:
as §2

The nature of test [8]: Quantitative High-Throughput drug screen in 47 multiple myeloma cell lines against the NCATS MIPE library collection: KMS27_JCRB cell viability assay (AID 1918970). Note: nearly all actives have a fitted effect of over 30% in size. Conditions: KMS27 myeloma cells, CellTiter-Glo ATP viability, 48 h; viability (% of DMSO): at 45.8 µM (top of the series). An outline of the steps:
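Luminescent ATP read-out (CellTiter-Glo, 5 min at room temperature) after 48 h compound exposure of 500 KMS27_JCRB cells per well; DMSO wells define full viability and media-only wells zero.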

The nature of test [9]: Quantitative High-Throughput drug screen in 47 multiple myeloma cell lines against the NCATS MIPE library collection: KMS12BM_JCRB cell viability assay (AID 1918971). Note: nearly all actives have a fitted effect of over 35% in size. In a few lines:
(§3)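 Approved and investigational drugs from MIPE 4.0 were added by pin tool to 500 cells per well. After 48 hours at 37C, ATP-based CellTiter-Glo luminescence indicated remaining viability.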

Test [10] in a line: Quantitative High-Throughput drug screen in 47 multiple myeloma cell lines against the NCATS MIPE library collection: KMS12PE_JCRB cell viability assay (AID 1918972). Note: nearly all actives have a fitted effect of over 30% in size. In a few lines: as §1
Test [11] can be described thus: Quantitative High-Throughput drug screen in 47 multiple myeloma cell lines against the NCATS MIPE library collection: KMS20_JCRB cell viability assay (AID 1918973). Note: nearly all actives have a fitted effect of over 45% in size. In a few lines: as §2
Test [12] is described as follows: Quantitative High-Throughput drug screen in 47 multiple myeloma cell lines against the NCATS MIPE library collection: KMS26_JCRB cell viability assay (AID 1918975). Note: nearly all actives have a fitted effect of over 45% in size. In a few lines: as §3
Test [13] can be described thus: Quantitative High-Throughput drug screen in 47 multiple myeloma cell lines against the NCATS MIPE library collection: MOLP8_DSMZ cell viability assay (AID 1918977). Note: nearly all actives have a fitted effect of over 45% in size. An outline of the steps: (§4)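 Myeloma cells (500/well) treated with MIPE 4.0 compounds for 48 h at 37 °C, 5% CO2. Viability read as ATP via CellTiter-Glo luminescence after 5 min at RT; DMSO-only wells = 100%, media-only = 0% viability.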

Test [14] in a line: Quantitative High-Throughput drug screen in 47 multiple myeloma cell lines against the NCATS MIPE library collection: NCIH929_DSMZ cell viability assay (AID 1918978). Note: nearly all actives have a fitted effect of over 35% in size. In a few lines: as §4
The nature of test [15]: Quantitative High-Throughput drug screen in 47 multiple myeloma cell lines against the NCATS MIPE library collection: MM1S_ATCC cell viability assay (AID 1918980). Note: nearly all actives have a fitted effect of over 45% in size. In a few lines:
as §4

Test [16] can be described thus: Quantitative High-Throughput drug screen in 47 multiple myeloma cell lines against the NCATS MIPE library collection: MM1R_ATCC cell viability assay (AID 1918981). Note: nearly all actives have a fitted effect of over 35% in size. In a few lines: as §4
Test [17] is described as follows: Quantitative High-Throughput drug screen in 47 multiple myeloma cell lines against the NCATS MIPE library collection: JIM1_ECACC cell viability assay (AID 1918964). In a few lines: as §2
Test [18] is described as follows: Quantitative High-Throughput drug screen in 47 multiple myeloma cell lines against the NCATS MIPE library collection: OCIMY1_PLB cell viability assay (AID 1918979). Note: nearly all actives have a fitted effect of over 35% in size. An outline of the steps: as §4
Test [19] in a line: Quantitative High-Throughput drug screen in 47 multiple myeloma cell lines against the NCATS MIPE library collection: MMM1_PLB cell viability assay (AID 1918976). Note: nearly all actives have a fitted effect of over 35% in size. An outline of the steps: as §4
Potency is the fitted concentration of half-maximal effect.

`O=C(Nc1cc2cc[nH]c2cn1)c1ccccc1`: the Potency was 2.96 µM (active) in test [1]; 7.43 µM (active) in [2]; 7.43 µM (active) in [3]; 8.33 µM (active) in test [4]; 9.35 µM (active) in test [5]; 9.35 µM (active) in [6]. In addition, the Potency was 8.33 µM (active) in [7]; 13.2 µM (active) in [8]; 14.8 µM (active) in [9]; 8.33 µM (active) in [10]; 9.35 µM (active) in test [11]; 11.8 µM (active) in [12]. Besides, the Potency was 3.72 µM (active) in test [13], 8.33 µM (active) in [14], 14.8 µM (active) in [15] and 7.43 µM (active) in [16].

In the case of `c1cc(N[C@@H]2CCNC2)nc(-c2cnc3ccc(-c4cn[nH]c4)cn23)c1`, the Potency in test [1] is 4.69 µM (active); in [2] it was 3.32 µM (active); in [17], 4.18 µM (active); in test [4], 0.935 µM (active); in [5], 5.9 µM (active); in [7] it was 5.9 µM (active). For the same compound, the Potency in test [8] was 2.64 µM (active); in test [9], 16.6 µM (active); in test [10] it was 16.6 µM (active); in test [11], 11.8 µM (active); in test [12], 14.8 µM (active); in [13] it was 2.96 µM (active). The values for the Potency in test [14] and in test [16] were 13.2 µM (active) and 20.9 µM (active), respectively. The Potency entry in test [18] is “inactive”.

`CCNC(=O)Nc1ccc(-c2nc3c(c(N4CCOC[C@H]4C)n2)CCN(C2COC2)C3)cc1`: the Potency was 0.0833 µM (active) in test [1]; 0.469 µM (active) in [2]; 0.132 µM (active) in test [17]; 2.09 µM (active) in test [4]; 0.833 µM (active) in test [5]; 0.59 µM (active) in [6]. Further, the Potency in test [7] is 0.935 µM (active); in test [8] it was 0.59 µM (active); in test [10], 5.26 µM (active); in test [12], 1.66 µM (active); in test [19], 0.418 µM (active); in test [13], 0.833 µM (active). Further, the Potency in test [14] was 0.526 µM (active); in test [15], 1.05 µM (active); in [16], 1.05 µM (active).

For `CCOC(=O)[C@@H](N)Cc1ccc(-c2cc(O[C@H](c3ccc(Cl)cc3-n3ccc(C)n3)C(F)(F)F)nc(N)n2)cc1`, the Potency was 9.35 µM (active) in [1]; 20.9 µM (active) in test [3]; 6.62 µM (active) in [17]; 23.5 µM (active) in test [4]; 18.7 µM (active) in test [5]; 18.7 µM (active) in test [7]. In addition, the Potency in test [8] is 10.5 µM (active); in [9], 20.9 µM (active); in test [10], 10.5 µM (active); in test [12], 18.7 µM (active); in [19], 11.8 µM (active); in test [13] it was 11.8 µM (active). Further, the Potency in test [14] was 18.7 µM (active); in [18], 18.7 µM (active); in test [15], 2.96 µM (active); in [16], 14.8 µM (active).

For `C=CC(=O)N1CCc2ccc(-n3c(=O)ccc4cnc5ccc(-c6cnn(C)c6)cc5c43)cc21`, the Potency in test [1] is 0.935 µM (active); in [3], 2.96 µM (active); in test [17], 1.87 µM (active); in [4] it was 0.235 µM (active); in test [5] it was 1.05 µM (active); in test [6] it was 1.05 µM (active). For the same compound, the Potency was 0.59 µM (active) in test [7]; 2.96 µM (active) in [8]; 4.69 µM (active) in test [9]; 2.96 µM (active) in [10]; 0.833 µM (active) in [11]; 1.32 µM (active) in test [12]. Also, the Potency in [19] is 1.87 µM (active); in [13], 0.59 µM (active); in test [14], 1.66 µM (active); in [18], 1.87 µM (active); in test [15] it was 2.64 µM (active); in test [16], 2.35 µM (active).
